Several values for one entry are separate records, joined by “and”; a condition that tells them apart may be missing. Equal values may be shown once. Records with an inconclusive call do not appear. The source holds several records for some structures; these can differ, active in one and inactive in another. Activity calls are given as the source filed them. Unless noted, calls come from the whole dose curve; as a rule, active = well fitted curve in the direction sought with a large enough effect in the repeat runs; inconclusive = weak or mixed curves; inactive = no such curve, though single readings can be large; an effect the other way counts as inactive or inconclusive.
What was measured:
[1] = qHTS assay to identify small molecule antagonists of the thyroid receptor (TR) signaling pathway - cell viability counter screen (AID 743064); note: nearly all actives have a fitted effect of over 50% in size; note: potency is the fitted concentration of half-maximal effect
How it was run: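 In rat pituitary GH3.TRE-Luc reporter cells co-exposed to compound and 1 nM T3 for 23.5 h, cytotoxicity was assessed with CellTiter-Fluor in the same wells, read by fluorescence.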

[2] = qHTS assay to identify small molecule antagonists of the thyroid receptor (TR) signaling pathway (AID 743065); note: series mostly up to about 70 µM; nearly all actives have a fitted effect of over 55% in size
How it was run: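 Antagonism measured as loss of luciferase signal in GH3 cells stably carrying a TRE-luciferase reporter, co-treated with compound and T3 (1 nM final) for 23.5 h at 37 C. Viability was read in the same well by CellTiter-Fluor.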

[3] = tested on: thyroid hormone receptor (rat, GH3 cells); test: qHTS assay to identify small molecule agonists of the thyroid receptor (TR) signaling pathway (AID 743066; calls by dose curve)
[4] = target: Estrogen receptor (Homo sapiens) (UniProt P03372); test: qHTS assay to identify small molecule antagonists of the estrogen receptor alpha (ER-alpha) signaling pathway (AID 743069; active = well fitted curve in the direction sought with a large enough effect in the signal ratio in the repeat runs, not every such curve was filed as active; the % refers to the signal ratio)
Sequence of Estrogen receptor (Homo sapiens) (P03372 whole entry, looked up): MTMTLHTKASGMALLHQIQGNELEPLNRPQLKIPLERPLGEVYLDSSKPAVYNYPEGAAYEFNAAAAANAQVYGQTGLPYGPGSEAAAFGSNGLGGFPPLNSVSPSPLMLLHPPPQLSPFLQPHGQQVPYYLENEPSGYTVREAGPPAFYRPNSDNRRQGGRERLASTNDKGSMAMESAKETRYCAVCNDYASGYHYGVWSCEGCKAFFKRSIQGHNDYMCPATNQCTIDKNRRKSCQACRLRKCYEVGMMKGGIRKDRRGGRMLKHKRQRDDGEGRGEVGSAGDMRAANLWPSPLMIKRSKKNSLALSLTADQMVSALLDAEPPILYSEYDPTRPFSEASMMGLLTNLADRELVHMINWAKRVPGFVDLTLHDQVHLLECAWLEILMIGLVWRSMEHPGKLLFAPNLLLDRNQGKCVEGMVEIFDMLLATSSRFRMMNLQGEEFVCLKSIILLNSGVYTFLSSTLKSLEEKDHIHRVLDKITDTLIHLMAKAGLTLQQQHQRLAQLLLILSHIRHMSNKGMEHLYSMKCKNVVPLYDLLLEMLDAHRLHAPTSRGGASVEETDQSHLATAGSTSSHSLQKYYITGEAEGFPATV
How it was run: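 Compound effects are measured against 17beta-estradiol stimulation in HEK293 cells with a UAS-controlled beta-lactamase reporter for ER-alpha. Exposure lasts 18 hr at 37C; LiveBLAzer B/G FRET substrate follows for 2 hr at room temperature.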

[5] = qHTS assay to identify small molecule antagonists of the estrogen receptor alpha (ER-alpha) signaling pathway - cell viability counter screen (AID 743074; calls by dose curve;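 note: HEK293 cells carrying ER-alpha-UAS-bla reporter stimulated with 17beta-estradiol; nearly all actives have a fitted effect of over 45% in size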)
[6] = target: Estrogen receptor (Homo sapiens) (UniProt P03372); test: qHTS assay to identify small molecule agonists of the estrogen receptor alpha (ER-alpha) signaling pathway (AID 743075; calls by dose curve)
[7] = target: Estrogen receptor (Homo sapiens) (UniProt P03372); test: qHTS assay to identify small molecule agonists of the estrogen receptor alpha (ER-alpha) signaling pathway using the BG1 cell line (AID 743079); note: nearly all actives have a fitted effect of over 20% in size
[8] = qHTS assay to identify small molecule antagonists of the estrogen receptor alpha (ER-alpha) signaling pathway using the BG1 cell line - cell viability counter screen (AID 743081);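 note: compound given together with 17beta-estradiol as the ER stimulus; nearly all actives have a fitted effect of over 45% in size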; note: potency is the fitted concentration of half-maximal effect
Aromatase (Homo sapiens) = Aromatase (Homo sapiens) (UniProt P11511); test: qHTS assay to identify aromatase inhibitors (AID 743083); note: series mostly up to about 70 µM; nearly all actives have a fitted effect of over 55% in size
Sequence of Aromatase (Homo sapiens) (P11511 whole entry, looked up): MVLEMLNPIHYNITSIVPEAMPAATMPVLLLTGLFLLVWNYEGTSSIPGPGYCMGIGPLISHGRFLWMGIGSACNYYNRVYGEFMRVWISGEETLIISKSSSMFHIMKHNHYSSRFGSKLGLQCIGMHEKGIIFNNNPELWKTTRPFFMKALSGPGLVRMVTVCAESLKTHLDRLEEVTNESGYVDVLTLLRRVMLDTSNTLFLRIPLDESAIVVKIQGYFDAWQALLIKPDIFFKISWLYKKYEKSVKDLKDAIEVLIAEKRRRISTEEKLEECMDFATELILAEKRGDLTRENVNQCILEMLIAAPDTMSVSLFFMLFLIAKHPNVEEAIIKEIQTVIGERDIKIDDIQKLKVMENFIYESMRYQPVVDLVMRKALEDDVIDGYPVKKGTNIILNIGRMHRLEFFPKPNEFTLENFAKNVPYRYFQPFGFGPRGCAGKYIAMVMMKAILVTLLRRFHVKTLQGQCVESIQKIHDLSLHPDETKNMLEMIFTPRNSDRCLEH

[9] = qHTS assay to identify aromatase inhibitors - cell viability counter screen (AID 743084);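 note: cells stimulated with testosterone during compound exposure; nearly all actives have a fitted effect of over 55% in size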; note: potency is the fitted concentration of half-maximal effect
[10] = target: Aryl hydrocarbon receptor (Homo sapiens) (UniProt P35869); test: qHTS assay to identify small molecule that activate the aryl hydrocarbon receptor (AhR) signaling pathway (AID 743085);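 note: HG2L7.5c1 human HepG2 liver cells with stably integrated DRE-driven firefly reporter; series mostly up to about 70 µM; nearly all actives have a fitted effect of over 15% in size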
Sequence of Aryl hydrocarbon receptor (Homo sapiens) (P35869 whole entry, looked up): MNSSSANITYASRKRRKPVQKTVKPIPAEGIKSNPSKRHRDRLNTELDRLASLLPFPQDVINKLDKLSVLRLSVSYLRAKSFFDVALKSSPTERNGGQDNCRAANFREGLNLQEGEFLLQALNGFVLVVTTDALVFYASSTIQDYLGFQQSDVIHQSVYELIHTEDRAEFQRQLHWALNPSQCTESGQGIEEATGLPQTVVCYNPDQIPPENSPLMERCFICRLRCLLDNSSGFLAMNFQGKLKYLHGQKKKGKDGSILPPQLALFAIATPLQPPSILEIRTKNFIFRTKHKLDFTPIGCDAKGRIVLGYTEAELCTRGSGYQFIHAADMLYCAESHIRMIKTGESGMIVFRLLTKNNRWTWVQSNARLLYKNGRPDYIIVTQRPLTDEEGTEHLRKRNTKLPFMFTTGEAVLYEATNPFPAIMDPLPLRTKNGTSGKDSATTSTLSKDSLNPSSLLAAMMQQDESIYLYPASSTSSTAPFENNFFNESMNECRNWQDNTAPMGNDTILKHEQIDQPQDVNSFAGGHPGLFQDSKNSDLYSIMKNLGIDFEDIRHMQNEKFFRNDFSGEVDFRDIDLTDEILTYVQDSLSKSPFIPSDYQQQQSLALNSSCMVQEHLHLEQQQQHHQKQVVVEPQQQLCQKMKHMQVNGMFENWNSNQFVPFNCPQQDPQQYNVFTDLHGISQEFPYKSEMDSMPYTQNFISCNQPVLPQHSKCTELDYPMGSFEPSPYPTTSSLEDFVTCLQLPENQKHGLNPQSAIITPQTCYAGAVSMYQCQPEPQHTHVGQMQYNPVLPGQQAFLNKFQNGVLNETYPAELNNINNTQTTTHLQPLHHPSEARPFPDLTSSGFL
How it was run: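 AhR agonist activity is inferred from enhanced light output of a DRE-controlled firefly luciferase reporter in HepG2 cells, measured with ONE-Glo following 24 h treatment at 37C.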

[11] = qHTS assay to identify small molecule that activate the aryl hydrocarbon receptor (AhR) signaling pathway - cell viability counter screen (AID 743086); note: nearly all actives have a fitted effect of over 45% in size; note: potency is the fitted concentration of half-maximal effect
How it was run: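 Cytotoxicity counter screen: CellTiter-Fluor signal (30 min, 37 C) in 4000 HepG2 cells/well carrying the DRE-luciferase reporter, following 24 h compound exposure at 37 C.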

[12] = target: Peroxisome proliferator-activated receptor gamma (Homo sapiens) (UniProt P37231); test: qHTS assay to identify small molecule agonists of the peroxisome proliferator-activated receptor gamma (PPARg) signaling pathway (AID 743094; active = well fitted activation curve with a large enough effect in the signal ratio in the repeat runs, not every such curve was filed as active; the % refers to the signal ratio)
Sequence of Peroxisome proliferator-activated receptor gamma (Homo sapiens) (P37231 whole entry, looked up): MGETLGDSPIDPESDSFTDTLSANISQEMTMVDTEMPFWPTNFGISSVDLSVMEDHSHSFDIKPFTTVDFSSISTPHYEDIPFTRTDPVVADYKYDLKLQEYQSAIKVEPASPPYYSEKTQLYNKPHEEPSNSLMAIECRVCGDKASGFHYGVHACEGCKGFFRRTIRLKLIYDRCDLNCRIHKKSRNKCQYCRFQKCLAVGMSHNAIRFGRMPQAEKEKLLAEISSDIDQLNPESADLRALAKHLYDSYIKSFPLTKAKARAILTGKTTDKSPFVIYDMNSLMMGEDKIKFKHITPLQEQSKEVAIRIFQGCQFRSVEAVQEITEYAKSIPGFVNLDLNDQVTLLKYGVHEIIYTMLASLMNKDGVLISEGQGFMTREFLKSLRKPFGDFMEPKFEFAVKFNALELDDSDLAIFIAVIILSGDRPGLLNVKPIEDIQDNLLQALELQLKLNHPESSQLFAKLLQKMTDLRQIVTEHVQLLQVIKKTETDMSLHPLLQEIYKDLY
How it was run: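 Stably transfected HEK293H cells (GeneBLAzer PPARg UAS-bla) were incubated with test substances for 17 h at 37C after a 5 h pre-incubation; beta-lactamase activity was then detected by FRET substrate fluorescence.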

[13] = target: Peroxisome proliferator-activated receptor gamma (Homo sapiens) (UniProt P37231); test: qHTS assay to identify small molecule antagonists of the peroxisome proliferator-activated receptor gamma (PPARg) signaling pathway (AID 743191; calls by dose curve; note: series mostly up to about 63 µM; nearly all actives have a fitted effect of over 30% in size)
How it was run: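 Beta-lactamase reporter under UAS control in HEK293H PPARg-bla cells; compound treatment 17 h at 37C. Read-out: fluorescence intensity after 1 h room-temperature incubation with LiveBLAzer B/G FRET substrate.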

[14] = qHTS assay to identify small molecule antagonists of the peroxisome proliferator-activated receptor gamma (PPARg) signaling pathway - cell viability counter screen (AID 743194); note: nearly all actives have a fitted effect of over 55% in size
How it was run: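 Viability was measured as CellTiter-Glo luminescence in GeneBLAzer PPARg UAS-bla HEK293H cells. These cells had been exposed 17 h at 37 C to compounds together with rosiglitazone at 50 nM final, with the beta-lactamase readout taken in the same wells.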

[15] = qHTS assay for small molecule agonists of the antioxidant response element (ARE) signaling pathway - cell viability counter screen (AID 743203; calls by dose curve; note: nearly all actives have a fitted effect of over 55% in size)
How it was run: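 Cells (ARE-bla HepG2, 2,000/well) receive DMSO-dissolved compounds after a 5 hrs rest. Plates incubate 16 hrs at 37C/5% CO2. CellTiter-Glo luminescence is then recorded after 30 min at room temperature.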

[16] = qHTS assay for small molecule activators of the heat shock response signaling pathway - cell viability counter screen (AID 743209); note: nearly all actives have a fitted effect of over 50% in size
How it was run: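 Quantitative HTS format, Tox21 10K library. HeLa cells carrying an HSE-driven beta-lactamase reporter were treated 5 h at 37 C, then assessed for viability by CellTiter-Glo luminescence.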

[17] = qHTS assay to identify small molecule antagonists of the estrogen receptor alpha (ER-alpha) signaling pathway using the BG1 cell line (AID 743080; calls by dose curve;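 note: BG1 cells stimulated with 17beta-estradiol alongside compound; series mostly up to about 70 µM; nearly all actives have a fitted effect of over 25% in size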)
How it was run: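 BG1-Luc-4E2 cells (endogenous full-length ER-alpha, 4xERE luciferase) hormone-starved 5 days in charcoal-stripped FBS, plated 4,000/well for 24 h, then compound plus 17beta-estradiol for 21.5 h at 37 C; ONE-Glo luminescence read.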

[18] = qHTS assay for small molecule agonists of the antioxidant response element (ARE) signaling pathway (AID 743202; active = well fitted activation curve with a large enough effect in the signal ratio in the repeat runs, not every such curve was filed as active; the % refers to the signal ratio; note: potency is the fitted concentration of half-maximal effect)
How it was run: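 An ARE-responsive beta-lactamase gene stably integrated in HepG2 cells serves as reporter. After 5 h plating and 16 h compound incubation at 37 C, fluorescence of the B/G FRET substrate was measured.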

[19] = qHTS assay for small molecule activators of the heat shock response signaling pathway (AID 743210; active = well fitted activation curve with a large enough effect in the signal ratio in the repeat runs, with a control signal flat, not every such curve was filed as active; the % refers to the signal ratio;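 note: HeLa cells with beta-lactamase reporter driven by heat shock elements; series mostly up to about 63 µM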)
How it was run: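 In HSE-bla HeLa cells, 5 h compound incubation (37 C) precedes addition of LiveBLAzer B/G substrate; after 2.5 h at room temperature, fluorescence intensity indicates reporter induction.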

Measured: Potency

CC(=O)CCC=C(C)C
inactive: [1] | [2] | [3] | [4] | [5] | [6] | [7] | [8] | Aromatase (Homo sapiens) | [9] | [10] | [11] | [12] | [13] | [14] | [15] | [16]

CCOCC(=O)O
inactive: [1] | [2] | [3] | [4] | [5] | [6] | [7] | [17] | [8] | Aromatase (Homo sapiens) | [9] | [10] | [11] | [12] | [13] | [18] | [15] | [16] | [19]

O=S(=O)(O)c1ccc(N=Nc2c(O)ccc3cc(S(=O)(=O)O)ccc23)cc1
inactive: [2] | [3] | [4] | [5] | [6] | [7] | [17] | Aromatase (Homo sapiens) | [10] | [15] | [16]
active: [1] 30.8 µM and 27.3 µM | [8] 27.4 µM and 27.3 µM | [9] 15.4 µM and 19.3 µM | [11] 13.7 µM and 8.63 µM

Cc1ccc2ncccc2c1
inactive: [1] | [2] | [3] | [4] | [5] | [6] | [7] | [8] | Aromatase (Homo sapiens) | [9] | [10] | [11] | [12] | [13] | [14] | [18] | [15] | [16]

CC(=O)OCc1ccco1
inactive: [1] | [2] | [3] | [4] | [5] | [6] | [7] | [8] | Aromatase (Homo sapiens) | [9] | [10] | [11] | [12] | [13] | [14] | [18] | [15] | [16] | [19]

C=C(C)C(=O)OCC(C)C
inactive: [1] | [2] | [3] | [4] | [5] | [6] | [7] | [17] | [8] | Aromatase (Homo sapiens) | [9] | [10] | [11] | [12] | [13] | [18] | [15] | [16]

Cc1ccc(S(=O)(=O)N=C=O)cc1
inactive: [1] | [2] | [3] | [4] | [5] | [6] | [7] | [17] | [8] | Aromatase (Homo sapiens) | [9] | [10] | [11] | [12] | [13] | [18] | [16] | [19]

CCCCCCCCCCCCCCCCO
inactive: [1] | [2] | [3] | [4] | [5] | [6] | [7] | [17] | [8] | Aromatase (Homo sapiens) | [9] | [10] | [11] | [12] | [13] | [16]

O=C(OCC1CCC2OC2C1)C1CCC2OC2C1 (centres undefined)
inactive: [1] | [2] | [3] | [4] | [5] | [6] | [7] | [17] | [8] | Aromatase (Homo sapiens) | [9] | [10] | [11] | [12] | [13] | [14] | [18] | [16] | [19]

CCCCC(C=O)CC (centres undefined)
inactive: [1] | [2] | [3] | [4] | [5] | [6] | [7] | [17] | [8] | Aromatase (Homo sapiens) | [9] | [10] | [11] | [12] | [13] | [15] | [16]

CC(C)CC(C)O (centres undefined)
inactive: [1] | [2] | [3] | [4] | [5] | [6] | [7] | [8] | Aromatase (Homo sapiens) | [9] | [10] | [11] | [12] | [13] | [14] | [15] | [16]
inactive and 30.6 µM (active): [18]

CC(CCO)CC(C)(C)C (centres undefined)
inactive: [1] | [2] | [3] | [4] | [5] | [6] | [7] | [17] | [8] | Aromatase (Homo sapiens) | [9] | [10] | [11] | [12] | [13] | [14] | [15] | [16] | [19]

O=c1[nH]cnc2[nH]ncc12
inactive: [1] | [2] | [3] | [4] | [5] | [6] | [7] | [17] | [8] | Aromatase (Homo sapiens) | [9] | [10] | [11] | [12] | [13] | [14] | [16] | [19]

CC(C)(C)c1cc(Cc2cc(C(C)(C)C)c(O)c(C(C)(C)C)c2)cc(C(C)(C)C)c1O
inactive: [1] | [2] | [3] | [4] | [5] | [6] | [7] | [8] | Aromatase (Homo sapiens) | [9] | [10] | [11] | [12] | [13] | [14] | [18] | [15] | [16]

O=C(O)c1ccccc1C(=O)O
inactive: [1] | [2] | [3] | [4] | [5] | [6] | [7] | [17] | [8] | Aromatase (Homo sapiens) | [9] | [11] | [18] | [16] | [19]
